S1P2 antag = human S1P2 receptor antagonists, primary screen, cell-based | inhibition, % at 5 µM | 97,000 tested, 0.21% active | cell-based S1P2 antagonist assay, inhibition at 5 uM; in the data active means inhibition above about 45%;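 further: CRE beta-lactamase reporter cells expressing human S1P2 stimulated with S1P; 0% = agonist at EC80 alone and 100% = agonist plus reference antagonist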
Target sequence (O95136 whole entry, looked up): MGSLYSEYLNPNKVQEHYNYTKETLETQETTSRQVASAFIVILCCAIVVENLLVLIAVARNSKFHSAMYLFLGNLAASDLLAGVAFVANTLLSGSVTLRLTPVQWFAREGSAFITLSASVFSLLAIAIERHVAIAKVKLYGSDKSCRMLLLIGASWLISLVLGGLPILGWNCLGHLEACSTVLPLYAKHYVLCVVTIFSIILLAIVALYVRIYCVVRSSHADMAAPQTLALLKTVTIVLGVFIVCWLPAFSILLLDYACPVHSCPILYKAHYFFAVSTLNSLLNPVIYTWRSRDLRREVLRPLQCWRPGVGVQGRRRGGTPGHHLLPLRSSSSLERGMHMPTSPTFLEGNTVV
Smad3 inh = Smad3/FoxH1 peptide binding inhibitors, primary screen, biochemical, TR-FRET. 88,000 tested, 0.29% active. TR-FRET Smad3/Dy647-FoxH1 peptide binding, europium anti-His. inhibition, % at 25 µM;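 active means compounds that reduce the energy-transfer binding signal between the protein and its labelled peptide by more than half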;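 further: 0% = Smad3 plus labelled peptide maximal FRET and 100% = peptide-only background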
Candida biofilm = clotrimazole potentiators killing Candida biofilms, primary screen, with clotrimazole, Alamar Blue. C. albicans biofilm + clotrimazole. inhibition, % at 6 µM. 85,000 tested, 0.14% active. AID 834, 2007;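 active means inhibition above 20%; inactive means inhibition below 20%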;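 further: preformed 24 hr biofilms exposed to compound for 48 hr; 0% = biofilm without compound and 100% = blank killed by clotrimazole plus chlorhexidine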
S1P2 ag = S1P2 receptor agonists, primary screen, cell-based | S1P2-expressing cell line, agonist reporter read-out | activation, % at 4.5 µM | 97,000 tested, 0.46% active | AID 729, 2007; in the data active means activation above about 16%;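 further: 0% = vehicle low control and 100% = maximal reference agonist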
GALR2 ag = GALR2 receptor agonists, primary screen, cell-based; Galanin receptor type 2 (Homo sapiens), O43603; GALR2-expressing cells, agonist activation read-out; activation, % (test concentration not listed); 140,000 tested, 0.48% active; in the data active means activation above about 5%, passing the limit was not always enough;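 further: 0% = vehicle buffer wells and 100% = reference agonist at full effect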
Target sequence (O43603 whole entry, looked up): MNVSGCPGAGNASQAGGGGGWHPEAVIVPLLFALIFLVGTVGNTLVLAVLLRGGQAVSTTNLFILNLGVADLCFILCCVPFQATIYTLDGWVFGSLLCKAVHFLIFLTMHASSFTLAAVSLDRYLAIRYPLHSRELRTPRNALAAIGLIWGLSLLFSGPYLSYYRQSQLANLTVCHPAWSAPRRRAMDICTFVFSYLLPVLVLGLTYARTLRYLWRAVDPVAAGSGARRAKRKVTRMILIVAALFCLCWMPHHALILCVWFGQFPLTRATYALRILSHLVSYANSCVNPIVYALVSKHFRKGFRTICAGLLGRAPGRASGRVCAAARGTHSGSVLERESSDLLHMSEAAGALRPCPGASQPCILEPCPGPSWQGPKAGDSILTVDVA
GALR2 blocker = GALR2 antagonists in receptor-expressing cells, primary screen | antagonist mode | inhibition, % at 4 µM | 140,000 tested, 0.39% active;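 further: cells stimulated with galanin 1-16 at roughly its EC80; 0% = agonist challenge control and 100% = basal control without agonist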
GALR2 blk conf = GALR2 antagonists, retest of hits, confirmation, cell-based | shares compounds with GALR2 blocker | GALR2-expressing cells, antagonist mode, inhibition | inhibition, % at 4 µM | 480 tested, 60% active;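 further: cells stimulated with galanin at about its EC80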
BLA inhib ctr = inhibitors of NFAT-driven beta-lactamase reporter, confirmation, counter-screen for GALR2 antagonist project, CHO NFAT-bla cells, FRET readout; 480 tested, 36% active; AID 867, 2007; inhibition, % at 4.2 µM; shares compounds with GALR2 blocker; thapsigargin-stimulated;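 active means inhibition above the mean inhibition across tested compounds plus 3 SD, cut at about 27% in these data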;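 further: 0% = 500 nM thapsigargin stimulated wells and 100% = unstimulated BSA only wells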
An asterisk follows results filed as active; x = not tested or not shown. Hits are enriched below; roughly 1.3% of the tested compounds scored in any of these assays. Unless noted, no stated cut-off is given here; in the data, active means inhibition above about 27%; inactive means the rest.

SMILES | S1P2 antag | Smad3 inh | Candida biofilm | S1P2 ag | GALR2 ag | GALR2 blocker | GALR2 blk conf | BLA inhib ctr
Cc1ccc(S(=O)(=O)NNC(=O)c2sc3nc(C)cc(C)c3c2-n2cccc2)cc1 | 10.5 | x | x | -4.3 | -0.4 | -7.2 | x | x
COc1ccc(CN(C(=O)c2cnccn2)C(C(=O)Nc2ccc(F)cc2)c2ccccc2)cc1 (configuration not stated) | 5.5 | 4.1 | 4.7 | -8.8 | -1.3 | 5.0 | x | x
CCc1cc2c(CN3CCN(C)CC3)cc(=O)oc2cc1O | 19.1 | 1.3 | 6.3 | 2.3 | 2.0 | 4.3 | x | x
COc1ccc(-c2[nH]c(-c3cccc(OC)c3)nc2SCC(=O)NCc2ccco2)cc1 | -9.8 | 6.3 | 6.2 | -1.9 | -0.3 | -2.5 | x | x
O=C(Cn1ncc(Cl)c(Cl)c1=O)NCC1CCCCC1 | x | x | x | x | 0.6 | 46.7* | 33.4* | 18.0
O=C(Nc1cccc(F)c1)c1sc(Cl)nc1-c1ccccc1 | x | x | x | x | -1.5 | 27.3* | 13.5 | 11.1
CC(=O)Oc1ccc2cc(-c3nc4ccccc4n3C)c(=O)oc2c1 | 14.5 | x | x | 37.8* | 23.4* | 36.9* | 22.7 | 30.0*
O=c1[nH][nH]c(-c2ccccc2)c1C=Nc1ccc(Cl)cc1 | 17.7 | x | x | -2.9 | -2.9 | 29.0* | 18.9 | -0.1
Oc1sc(C=Nc2ccccc2)c2ccccc12 | 32.0 | x | x | -5.7 | -2.2 | 39.4* | 29.8* | 28.3*
O=C(CSc1nnnn1C1CC2CCC1C2)Nc1ccnc2ccccc12 (configuration not stated) | x | 11.2 | 3.0 | x | -0.4 | 45.4* | 63.7* | 20.1
CC(C)c1ccc2c(c1)CC[C@@H]1[C@](C)(CN)CCC[C@@]21C | x | 12.3 | x | x | x | x | x | x
CCCCCOc1ccc(Br)cc1/C(C)=N/NC1=NCCN1 | 20.8 | 1.1 | -2.7 | -5.5 | -0.3 | 28.1* | 8.4 | 27.6*
O=C(Nc1ncc(Cc2ccc(SC(F)F)cc2)s1)c1ccc(OC(F)F)cc1 | x | x | x | x | 2.6 | 32.6* | 8.5 | 27.1*
CCCCNS(=O)(=O)c1ccc(S(=O)(=O)NCc2ccncc2)cc1 | 19.1 | -5.8 | -1.4 | -3.7 | -1.7 | 27.4* | 19.7 | 13.1
COc1cc(O)c(CCC(=O)c2cc(OC)c(OC)c(OC)c2)c(OC)c1 | x | x | x | x | 0.2 | 9.1 | x | x
CCOC(=O)C1=C(CSc2nc(-c3ccccc3)ccc2C#N)OC(N)=C(C#N)C1c1cccnc1 (configuration not stated) | 5.8 | 0.8 | 0.4 | -7.6 | -1.1 | 28.6* | 29.7* | 17.0
Cc1coc2c(C)c3oc(=O)c4c(c3cc12)CCCC4 | x | -0.8 | 11.6 | x | x | x | x | x
Cc1nc2ccccn2c1C(=O)NNS(=O)(=O)c1ccc(C(C)(C)C)cc1 | x | x | x | x | -1.6 | 30.4* | 20.2 | 10.0
O=C1CN(c2nc(-c3ccccc3)c3cc(Cl)ccc3n2)c2ccccc2N1 | x | x | x | x | -0.4 | -7.5 | x | x
O=C(NC(Cc1ccccc1)C(=O)Oc1ccc2c(C(F)(F)F)cc(=O)oc2c1)OCc1ccccc1 (configuration not stated) | x | x | x | x | -0.3 | 32.5* | 19.8 | 22.8
O=C(COc1ccc(OCc2ccccc2)cc1)NC1CCOC1=O (configuration not stated) | 0.4 | -0.1 | -1.8 | -9.2 | -1.4 | -5.2 | x | x
COc1cc(OC)c(OC)cc1/C=C/C(=O)c1ccc(NS(=O)(=O)c2ccc(C)cc2)cc1 | x | x | x | x | -0.8 | 31.4* | 20.9 | 19.4
CNC(=O)c1nc(C)n(-c2cc(Cl)ccc2Cl)n1 | -4.5 | x | x | -10.0 | -0.3 | -10.8 | x | x
CC(C)c1ccc(/C=N/NC(=O)c2c(Cl)cnn2C)cc1 | x | x | x | x | -0.9 | -8.3 | x | x
CCOc1cc(-c2nc(-c3ccncc3)no2)cc(OCC)c1OCC | 2.5 | 4.4 | 3.8 | -8.1 | -4.6 | 35.3* | 2.1 | 6.0
SMILES | S1P2 antag | Smad3 inh | Candida biofilm | S1P2 ag | GALR2 ag | GALR2 blocker | GALR2 blk conf | BLA inhib ctr
CN(C(=O)COc1ccccc1C(=O)NCCOc1ccccc1)c1ccccc1 | x | x | x | x | -1.8 | 28.8* | 42.6* | 12.3
CC1=C(C)/C(=N\OS(=O)(=O)c2ccccc2)C=CC1=O | 96.0* | 8.2 | 7.8 | -0.8 | -1.9 | 77.4* | 78.0* | 70.8*
COc1ccccc1Oc1cc(-n2nc(C)cc2C)ncn1 | x | x | x | x | -0.8 | -5.2 | x | x
COc1cccc(/C=N/Nc2nc(N3CCCC3)nc(N3CCCC3)n2)c1O | -6.3 | 0.8 | 4.7 | -10.3 | -1.4 | 28.6* | 17.2 | 2.5
Cc1c(/C=N/n2cnnc2)c2ccccc2n1CCOc1ccc(Cl)cc1 | -16.9 | -5.7 | 4.1 | -3.5 | 1.5 | 2.1 | x | x
COc1ccc(Cn2c3ccc(OC)cc3c3nc4ccccc4nc32)cc1 | x | x | x | x | -1.7 | -7.1 | x | x
COc1ccc(C2=NOC(Cn3c(Cc4ccc(Cl)cc4)nc4c3c(=O)n(C)c(=O)n4C)C2)cc1 (configuration not stated) | 12.2 | 5.0 | 5.2 | -2.9 | 0.2 | -13.4 | x | x
O=C(/C=C/c1ccccc1)Nc1ncn[nH]1 | 28.0 | x | x | -3.2 | -4.0 | 29.9* | 37.3* | 24.3
C[C@H](CCC(=O)NN)[C@@H]1CC[C@@H]2[C@H]3CC[C@H]4C[C@@H](O)CC[C@]4(C)[C@@H]3CC[C@]21C | x | 6.9 | x | x | x | x | x | x
O=C(Nc1cccc(NC(=S)NC(=O)c2cccs2)c1)c1ccccc1 | x | x | x | x | -0.6 | -7.7 | x | x
COc1ccc(-c2nnn(CC(=O)N(Cc3cccs3)C(C)C(=O)NCCC(C)C)n2)cc1OC (configuration not stated) | -10.3 | 7.2 | 4.0 | -8.2 | -1.4 | -1.4 | x | x
Cc1ccc(Cc2cnc(NC(=O)c3ccco3)s2)cc1 | -1.4 | 19.6 | 0.0 | -2.0 | -2.0 | -4.0 | x | x
Cc1ccc(-n2c(Cc3cccn3C)nnc2SCC(=O)Nc2nnc(C)s2)cc1 | 8.5 | -0.4 | 2.3 | -4.9 | -2.1 | 3.9 | x | x
Cc1cccc2sc(NC(=O)C3CCN(S(=O)(=O)c4cc([N+](=O)[O-])ccc4Cl)CC3)nc12 | x | x | x | x | -1.2 | 27.1* | 22.5 | 20.8
COC(=O)C1C(=O)c2c([nH]c(C(=O)OCC3CCCO3)c2C)CC1C (configuration not stated) | x | -1.6 | 7.4 | x | -0.8 | -1.9 | x | x
Cc1cccc(NC(=O)c2ccccc2NC(=O)C2CCCCC2)c1C | -7.6 | x | x | -3.2 | -1.6 | 42.4* | 10.3 | 15.9

High-throughput results as filed in PubChem BioAssay.
